This note sets out measurements from PubChem BioAssay (EPA / NIEHS).

Results filed as inconclusive are left out. The source made the active and inactive calls. Rule for the calls, unless noted: active = hit-call score of the fitted dose curve at least 0.9, where 1 is the maximum; inconclusive = response in the unintended direction; inactive = score below 0.9.

Read-out in the first experiment: organic anion transporter (SLCO1B1), SLCO1B1 (gene 10599)
The experiment in a line: CLD_SLCO1B1_6hr: CellzDirect (CLD) Gene Expression Assay for organic anion transporter (SLCO1B1) at 6 hours (AID 2283668).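 Note: active means mRNA induction above DMSO baseline.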
Settings: not given
A digest of the protocol:
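Primary human hepatocytes dosed daily with test chemicals (multiple concentrations) in 0.2% DMSO vehicle; harvested at 6 h. SLCO1B1 mRNA quantified by qNPA chemiluminescence, fitted as gain-of-signal versus DMSO; cytotoxicity from phase-contrast morphology flagged alongside.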
Turning to `COC(=O)c1ccccc1C(=O)OC`, the molecule was called inactive.
Consider `Cc1c(F)c(F)c(COC(=O)C2C(/C=C(\Cl)C(F)(F)F)C2(C)C)c(F)c1F` (stereo not given), for which the call was inactive.
For `C=CCC1=C(C)C(OC(=O)C2C(C=C(C)C)C2(C)C)CC1=O` (stereo not given), the molecule was called inactive.
With `OC(c1ccc(Cl)cc1)(c1cncnc1)c1ccccc1Cl` (stereo not given), the molecule was classed as inactive.
Regarding `C=CCC1=C(C)[C@@H](OC(=O)[C@@H]2[C@@H](C=C(C)C)C2(C)C)CC1=O`, the call was inactive.
`CCNc1nc(Cl)nc(NC(C)C)n1`: the result was inactive.
For the molecule `CC1COC(Cn2cncn2)(c2ccc(Oc3ccc(Cl)cc3)cc2Cl)O1` (stereo not given), the call was inactive.
For the molecule `COc1nc(C)nc(NC(=O)NS(=O)(=O)c2ccccc2Cl)n1`, the call was inactive.
In the case of `CCCCNC(=O)n1c(NC(=O)OC)nc2ccccc21`, the call was inactive.
For `COP(=S)(OC)Oc1nc(Cl)c(Cl)cc1Cl`, the molecule was called inactive.
Same read-out and setting: for `COc1nc(C)nc(NC(=O)NS(=O)(=O)c2ccccc2CCC(F)(F)F)n1` the value was “inactive”; for `COc1nc(NC(C)C)nc(NC(C)C)n1`, “inactive”; for `CCCCNC(=O)OCC#CI`, “inactive”.
Still for that read-out and setting: for `COP(N)(=O)SC` (stereo not given) the value was “inactive”.
Same read-out and setting: for `CCOC(=O)CC(SP(=S)(OC)OC)C(=O)OCC` (stereo not given) the value was “inactive”.
On to `COC(=O)C=C(C)OP(=O)(OC)OC`, for which the outcome was inactive.
The same measure, in the same setting: for `CO/C=C(/C(=O)OC)c1ccccc1Oc1cc(Oc2ccccc2C#N)ncn1` the value was “inactive”.

Read-out in a further experiment: Cytochrome P450 (CYP24A1_1), CYP24A1 (gene 1591)
The experiment in a line: LTEA_HepaRG_CYP24A1_1: Life Technologies and Expression Analysis (LTEA) Assay for Cytochrome P450 (CYP24A1_1) using HepaRG (AID 2283671; active = hit-call score of the fitted dose curve at least 0.9, where 1 is the maximum; inactive = score below 0.9). To be noted: mRNA level, 48 h; actives raise or lower the signal. A digest of the protocol: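 Differentiated human HepaRG cells in serum-free induction medium, exposed 48 h in duplicate to eight half-log concentrations from 100 uM top, 0.5% DMSO. Transcript measured by TaqMan qRT-PCR, normalised to ACTB, GAPDH, POLR2A; bidirectional fitting versus DMSO.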
For the molecule `C=CC1(C)OC(=O)N(c2cc(Cl)cc(Cl)c2)C1=O` (stereo not given), the outcome was inactive.
Consider `OC(c1ccc(Cl)cc1)(c1cncnc1)c1ccccc1Cl` (stereo not given), for which the molecule was called inactive.
As for `CO/C=C(/C(=O)OC)c1ccccc1Oc1cc(Oc2ccccc2C#N)ncn1`, the molecule was classed as inactive.
